Sampled rows, rich in hits. Any-hit rate of the full collection: about 14%.
HADH2 inh – blocks human hydroxyacyl-CoA dehydrogenase type II; Q99714; Potency, µM (highest dose often 57.1 µM), inactives show at the top dose activity change, negative = inhibition, usual class: inhibitors; recombinant HADH2, NADH fluorescence, beta-hydroxybutyryl-CoA; 3.4% of 73,000 active; further: potency means the concentration at half of the fitted maximal effect; on the % scale 0 is the no-effect control and ±100 the full control effect; nearly all actives have a fitted effect of over 60% in size
Target sequence (Q99714 whole entry, looked up, one chain of several): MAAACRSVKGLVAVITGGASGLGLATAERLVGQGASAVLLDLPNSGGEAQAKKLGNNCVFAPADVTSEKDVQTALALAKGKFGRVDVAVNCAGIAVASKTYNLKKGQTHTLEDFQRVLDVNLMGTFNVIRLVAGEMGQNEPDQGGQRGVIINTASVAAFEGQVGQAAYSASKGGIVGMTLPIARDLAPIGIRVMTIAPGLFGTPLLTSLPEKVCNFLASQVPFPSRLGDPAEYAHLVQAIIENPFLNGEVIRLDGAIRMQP
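E. coli-expressed His-tagged HADH2 tested at 20 nM in alkaline Tris buffer (pH 9.0); oxidation of 90 uM beta-hydroxybutyryl-CoA with 1 mM NAD+ tracked fluorimetrically for 4 min.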
4-MU autofl – compounds fluorescent in 4-MU spectral region | 11% of 59,000 active | compound autofluorescence, 340/450 nm, 4-MU equivalents; stronger effect = higher value | AID 589 | max dye-equivalent concentration, M; in the data active means max dye-equivalent concentration above about 10 nM; inconclusive means mostly about 1.1 nM to 9.6 nM
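Compounds in 100 mM Tris, pH 8.0, sat 15 min at room temperature before fluorescence was read at 340 nm excitation/450 nm emission; a per-plate six-point 4-MU standard curve converted signals to dye-equivalent concentration at each compound concentration.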
A350 fluor – compounds fluorescent in Alexa 350 spectral region; Compound autofluorescence, 340/450 nm, Alexa 350 dye-equivalents; stronger effect = higher value; max dye-equivalent concentration, M; 11% of 59,000 active; in the data active means max dye-equivalent concentration above about 10 nM; inconclusive means mostly about 1.1 nM to 9.6 nM
CRE Fsk mod – CRE-bla signaling modulation under forskolin stimulation | CHO CRE-bla reporter (cAMP response element driving beta-lactamase), forskolin EC10, beta-lactamase ratio | 2.5% of 71,000 active | Potency, µM (top dose mostly 38.2 µM), for the others: top-dose activity change, negative = inhibition, most hits filed as activators; active means well fitted activation curve with a large enough effect in the signal ratio, with a control signal flat, not every such curve was filed as active; inconclusive means small, poorly fitted or top-dose-only effect, or effect the other way, or a change in a side signal; the % refers to the signal ratio; further: potency means the concentration at half of the fitted maximal effect; % of control where 0% means no effect
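qHTS titration format; CRE-bla CHO reporter; stimulus EC10 NKH 477, a water-soluble forskolin. Read: CCF4 460/530 nm ratio. Potency expressed as AC50 for activators or inhibitors.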
AID923 – qHTS Assay for Allosteric/Competitive Inhibitors of Caspase-1: Spectroscopic Profiling in AFC Spectral Region. compound fluorescence, AFC spectral region (405/520 nm). Potency, µM (highest dose often 57.5 µM), without a hit: top-dose fluorescence increase, most hits filed as activators. 1.1% of 75,000 active. AID 923, 2007; further: potency means the concentration at half of the fitted maximal effect; 0% is about no effect
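Compound autofluorescence profiled at 405 nm ex/520 nm em during kinetic caspase 1 run (50 nM enzyme, 5 uM Ac-WEHD-AFC, HEPES pH 7.5, 10 mM DTT). Titration up to 57 uM; baseline from regression intercept, normalized to AFC standard curve.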
HSD17B inh – HSD17B dehydrogenase inhibition. Q99714. recombinant HSD17B10, NADH fluorescence kinetic. Potency, µM (highest dose often 57.1 µM), without a hit: at the top dose activity change, negative = inhibition, most hits filed as inhibitors. 7.6% of 75,000 active. AID 893;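 further: the protocol describes HADH2 (HSD17B10) and not the HSD17B4 of the title; potency means the concentration at half of the fitted maximal effect; on the % scale 0 is the no-effect control and ±100 the full control effect; nearly all actives have a fitted effect of over 70% in size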
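Activity followed as NADH fluorescence increase (ex 360, em 450 nm) every 30 seconds for 4 min, using final 90 uM beta-hydroxybutyryl CoA and 1 mM NAD+. Recombinant His-tagged enzyme, 20 nM, pH 9.0 Tris buffer, 15 min compound preincubation.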
Starred values were filed as active, the others as inactive; i = inactive; ? = inconclusive; nt = not tested or not shown; [ ] = another dose, or the depositor's remark. Unless noted, the call rests on the fitted dose curve; in most records, active means well fitted curve in the direction sought with a large enough effect; inconclusive means small, poorly fitted or top-dose-only effect, or another doubt; inactive means no such curve, though single readings can be large; an effect the other way counts as inactive or inconclusive.

SMILES	HADH2 inh	4-MU autofl	A350 fluor	CRE Fsk mod	AID923	HSD17B inh
O=C(O)CCC(O)=C1S(=O)(=O)OCCOS1(=O)=O	15.4%[11.4 µM]	i	i	-2.9%[7.6 µM]	0.8%[11.5 µM]	2.8%[11.4 µM]
COc1cccc(-c2nc(NCc3cccnc3)c3ccccc3n2)c1	9.3%	i	i	12.6µM*	0.6%	9.9%
CCOc1ccc(-c2nnn(CC(=O)Nc3cc(OC)cc(OC)c3)n2)cc1OCC	8.7%	i	i	15.0%	1.4%	-4.2%
Cc1[nH]c2ccccc2c1C(=O)COC(=O)C1CC(=O)N(Cc2ccco2)C1 (configuration not stated)	-7.7%	i	i	-19.5%	3.6%	-9.0%
COc1ccc(-c2ccc(-c3noc(-c4ccco4)n3)c(OC)n2)cc1	?	1.11e-07M*	1.23e-07M*	26.8%	7.2%	25.1µM*
CNc1nc(-c2cccc(C#N)c2)nc2ccccc12	17.3%	i	i	?	0.8%	-17.0%
Cc1occc1-c1nc(-c2ccccn2)no1	1.5%	nt	nt	9.0%	1.6%	4.7%
COCC(=O)N1CCC2(CCCN(Cc3cc(C(F)(F)F)cc(C(F)(F)F)c3)C2)CC1	7.0%	i	i	-2.0%	0.7%	0.7%
COc1ccccc1-n1c(-c2cccnc2)n[nH]c1=S	-16.4%	1.12e-08M*	1.6e-08M*	-2.7%	-1.5%	1.5%
COc1ccccc1NC(=O)c1ccccc1NS(=O)(=O)N1CCCC1	-2.3%	?	?	7.4%	-0.6%	-22.4%
Cc1nc2cncnc2n(Cc2ccccc2)c1=O	-19.9%	i	i	?	-1.5%	1.5%
COc1ccc(OC)c(C2CC(=O)N3CN(c4ccccc4F)CSC3=C2C#N)c1 (configuration not stated)	2.51µM*	nt	nt	12.2%	1.4%	?
CCCCNC(=O)CCC(=O)Nc1ccc2nc(N3CCOCC3)cc(C)c2c1	25.1µM*	1.26e-06M*	1.19e-06M*	12.5%	-1.7%	25.1µM*
CCCn1c(-c2ccc(F)cc2)nc2c(N3CCN(Cc4nc(OC)cc(OC)n4)CC3)nc(C)nc21	-2.9%	nt	nt	7.6%	1.2%	?
CCOc1ccc2c(C)nc(NC3=NC(C)(C)C=C(C)N3)nc2c1	nt	8.44e-08M*	1.02e-07M*	nt	nt	nt
CN(C)C(=O)c1ccc(-c2nccc(NCc3cccnc3)n2)cc1	-0.3%	7.03e-08M*	7.72e-08M*	?	-2.4%	-3.2%
COCCNc1nc(-c2c(C)noc2C)nc2ccccc12	-15.6%	i	i	?	0.6%	?
CSc1ccc(C2C(C#N)=C(N)Oc3c2ccc(=O)c2c(C)oc(C)c32)cc1 (configuration not stated)	25.1µM*	i	i	-16.4%	8.5%	25.1µM*
COc1ccc(OC2C=CC(C#Cc3ccccc3)OC2CO)cc1 (configuration not stated)	1.8%[11.4 µM]	nt	nt	nt	-3.1%[11.5 µM]	-9.4%[11.4 µM]
N#Cc1c(N)nc(-c2ccccc2)nc1-c1ccccc1	?	i	i	?	-1.7%	-20.7%
Brc1cccc(-c2nnc3n2CCCCC3)c1	2.3%	1.41e-08M*	1.64e-08M*	3.8%	2.6%	11.7%
COc1ccc(C(C#N)C2(C)OCCO2)cc1OC (configuration not stated)	8.2%	nt	nt	22.9%	0.8%	7.9%
O=C(Nc1ccc(-c2nc3cccnc3s2)cc1)c1ccco1	31.6µM*	nt	nt	3.8%	4.1%	25.1µM*
C/C=C/CSc1nc2c(c(=O)[nH]c(=O)n2C)n1Cc1ccc(C)cc1	-15.1%	nt	nt	7.94µM*	3.2%	-4.9%
CCN1CCN(c2oc(-c3ccc(OC)cc3)nc2C#N)CC1	31.6µM*	?	?	2.0%	-1.5%	25.1µM*
O=C(CSc1ccc2nnc(-c3ccc(F)cc3)n2n1)NCC1CCCO1 (configuration not stated)	?	1.61e-08M*	1.91e-08M*	-2.9%	-0.2%	?
c1c[nH]c(CN2CCOCC2)n1	0.3%[11.4 µM]	i	i	2.2%[7.6 µM]	2.9%[11.5 µM]	3.4%[11.4 µM]

Bioassay records as filed in PubChem BioAssay.
